The campaign covered roughly 300,000 compounds. About 480 (0.16%) were called active.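 How the source made its calls: active means inhibition over 29.93%, a cutoff 3 SD above the screen mean, later confirmed by dose response; inconclusive means inhibition over 29.93% but no dose response follow-up; inactive means inhibition at most 29.93% or unconfirmed.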 These entries were drawn from the full list. Measured potencies and affinities stand elsewhere.
Assay: PhoP-dependent GFP reporter repression – Salmonella Typhimurium, primary screen (AID 1863);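 further: 0% = low Mg2+ inducing control and 100% = high Mg2+ repressing control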
Details: S. Typhimurium PhoP-regulated promoter GFP reporter, 4 h; at 50 µM; active compounds read high

inhibition, inactive:
CC1=C(C(N)=O)C(c2ccccn2)n2nc(SCc3ccccc3)nc2N1 (stereo not drawn) 1.82%
CCCCSc1nc2c(=O)[nH][nH]c(=O)c2n1Cc1ccccc1 -7.79%
Cc1ccc(NC(=O)NNC(=O)c2ccccc2)cc1 3.02%
C#CCOCCOCCOCCNc1nc(N2CCN(C(=O)CCCCCCCCCCNC(=O)[C@H](CO)n3cc(CCCSC)nn3)CC2)nc(N2CCN(C(=O)CCCCCCCCCCNC(=O)[C@H](CCCN=C(N)N)n3cc(C[C@@H](C)CC)nn3)CC2)n1 4.93%
C#CCOCCOCCOCCNc1nc(N2CCN(C(=O)CCCCCCCCCCNC(=O)[C@H]([C@@H](C)CC)n3cc(CCCCN=C(N)N)nn3)CC2)nc(N2CCN(C(=O)CCCCCCCCCCNC(=O)[C@H](CCCCN)n3cc(C)nn3)CC2)n1 24.6%
C#CCOCCOCCOCCNc1nc(N2CCN(C(=O)CCCCCCCCCCNC(=O)[C@@H](CCSC)n3cc(CCO)nn3)CC2)nc(N2CCN(C(=O)CCCCCCCCCCNC(=O)[C@H]([C@@H](C)CC)n3cc(CCCCN=C(N)N)nn3)CC2)n1 4.22%
C#CCOCCOCCOCCNc1nc(N2CCN(C(=O)CCCCCCCCCCNC(=O)[C@H]([C@@H](C)CC)n3cc(CCCCN=C(N)N)nn3)CC2)nc(N2CCN(C(=O)CCCCCCCCCCNC(=O)[C@H](CCCCN)n3cc(C[C@@H](C)CC)nn3)CC2)n1 21.5%
C#CCOCCOCCOCCNc1nc(N2CCOCC2)nc(N2CCN(C(=O)CCCCCCCCCCNC(=O)[C@H]([C@@H](C)CC)n3cc(CCCCN=C(N)N)nn3)CC2)n1 11.5%
C#CCOCCOCCOCCNc1nc(N2CCN(C(=O)CCCCCCCCCCNC(=O)[C@H]([C@@H](C)CC)n3cc(CCCCCN)nn3)CC2)nc(N2CCN(C(=O)CCCCCCCCCCNC(=O)[C@H]([C@@H](C)CC)n3cc(CCCCN=C(N)N)nn3)CC2)n1 11.9%
Cc1cc(C)nc(-n2nc(C)cc2NC(=O)CNCc2ccccc2)n1 1.3%
COC(=O)c1ccc(COc2ccc(/C=N/Nc3nc(C)cc(=O)[nH]3)cc2)cc1 2.45%
Cc1ccc(N2C(=O)c3cccc4c(Oc5ccccc5[N+](=O)[O-])ccc(c34)C2=O)c(C)c1 -0.66%
CC(=O)c1cccc(S(=O)(=O)N(C)C2CCN(C)CC2)c1 6.64%
COc1cnc(-c2cccc(C(F)(F)F)c2)[nH]c1=O -6.31%
COc1cnc(-c2ccccc2)[nH]c1=O 3.46%
CCN(CC)CCNC(=O)C(=O)Nc1ccc2c(c1)N(S(=O)(=O)c1cccs1)CCC2 0.58%
CC1(C)CC(=O)c2sc(NS(=O)(=O)c3ccc(Cl)cc3)nc2C1 -6.02%
CCn1c(CSc2nnc(-c3ccncc3)n2CCOC)nc2cc(C(=O)O)ccc21 1.32%
COc1ccc(NCC(O)COc2ccc(C(C)(C)C)cc2)cc1 (stereo not drawn) 18.9%
CC(C)(C)NCC(O)COc1ccc(Br)cc1 (stereo not drawn) -5.49%
COc1ccc(Nc2cc(C)c3ccccc3n2)cc1 -10.8%
Cc1ccc(Nc2cc(C)c3ccc(O)cc3n2)cc1C 59.6%
COC(=O)c1cc(Nc2cc(C)c3c(O)cccc3n2)cc(C(=O)OC)c1 1.78%
CC(=O)Nc1ccc(Nc2cc(C)c3ccccc3n2)cc1 -1.27%
O=C(Nc1ccccc1)c1cnc(-c2ccccc2)nc1-c1ccccc1 -0.26%
NC(=O)C1CCN(C(=O)CSc2ccccn2)CC1 -5.25%
CCCCCCNC(=O)c1cc(S(=O)(=O)N2CCc3ccccc32)ccc1F -0.27%
O=C(NNCc1ccc(O)cc1)c1ccccc1Cl -5.79%
O=C(O)CC(Cc1ccccc1)C(=O)Nc1ccc([N+](=O)[O-])cc1 (stereo not drawn) -0.18%
O=C(O)CC(Cc1ccc(Cl)cc1)C(=O)Nc1ccc([N+](=O)[O-])cc1 (stereo not drawn) -6.77%
O=[N+]([O-])c1ccc(C(O)C(CO)NC(=S)Nc2ccccc2)cc1 (stereo not drawn) -9.91%
NC(CO)C(O)c1ccc([N+](=O)[O-])cc1 (stereo not drawn) 2.92%
CCOC(=O)C(NC(C)=O)C(O)c1ccc([N+](=O)[O-])cc1 (stereo not drawn) 4.56%
O=C(Cc1ccccc1)NC(C(=O)O)C(O)c1ccc([N+](=O)[O-])cc1 (stereo not drawn) 2.69%
COc1ccc(S(=O)(=O)N2CCCCCC2)cc1N(C)S(=O)(=O)c1ccc(C)cc1 -9.69%
CCCC(=O)N(c1ccc(OCC)cc1)C1C=CS(=O)(=O)C1 (stereo not drawn) -5.2%
COC(=O)C(c1cc(OC)c(O)c(OC)c1)(N1CCNC(C)C1)C(F)(F)F (stereo not drawn) 1.17%
CCOC(=O)c1cn(C2CC2)c2c(F)c(F)c(F)cc2c1=O -6.9%
O=C(O)c1cn(C2CCCCC2)c2ccccc2c1=O -3.48%
C[C@@H]1CN(c2c(F)c(N)c3c(=O)c(C(=O)O)cn(C4CC4)c3c2F)C[C@H](C)N1 -7.7%
COC(=O)c1ccc(NC(=O)C(OC)c2ccccc2)cc1 (stereo not drawn) 5.34%
O=C(NNC(=O)c1ccccc1OCc1ccc(F)cc1)c1ccccc1O 1.71%
COc1cccc(Oc2ccc(S(=O)(=O)N3CCCC3)cc2[N+](=O)[O-])c1 -0.65%
COc1ccc([C@@H]2[C@@H]3C(=O)N(C(C)(C)C)C(=O)[C@@H]3[C@]3(Cc4ccccc4)C(=O)N(c4ccccc4)C(=O)N23)cc1 6.74%
O=C(COc1ccccc1F)NNC(=O)c1ccc2c(=O)n3c(nc2c1)CCC3 -5.21%
CC(CN1CCCCC1)OC(=O)C(C)(c1ccccc1)c1ccccc1 (stereo not drawn) -9.7%
O=S(=O)(NCC1CCCO1)c1ccc(S(=O)(=O)N(Cc2ccc(F)cc2)Cc2ccco2)cc1 (stereo not drawn) 2.4%
CCCC(=O)Nc1c2c(nc3ccccc13)N(c1ccccc1)CC2 -4.18%
